# Reference: PubChem BioAssay (NCATS)
# Records with an inconclusive call do not appear. Unmarked numbers belong to inactive results. The source made the active and inactive calls. Calls come from the whole dose curve; as a rule, active = well fitted curve in the direction sought with a large enough effect; inconclusive = small, poorly fitted or top-dose-only effect, or another doubt; inactive = no such curve, though single readings can be large; an effect the other way counts as inactive or inconclusive.
# Experiments:
# CASKI = experiment: Primary qHTS to identify gynecologic anti-cancer compounds using libraries of approved drugs and bioactive compounds (AID 1345084); conditions: Gynecologic cancer cell panel viability, ATPlite luminescence, 48 h; series mostly up to 57.5 µM; note: nearly all actives have a fitted effect of over 55% in size
# Outline: (§1)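 Luminescence from the ATPlite ATP-monitoring reagent indicates viable cell number; lower signal means cytotoxicity. Cells received compound 16 h after seeding and were exposed for 48 h across five concentrations.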
# Es-2 = experiment: as above; conditions: Gynecologic cancer cell panel viability, ATPlite luminescence, 48 h; series mostly up to 57.5 µM
# Outline: as §1
# JEG-3 = experiment: as above; conditions: Gynecologic cancer cell panel viability, ATPlite luminescence, 48 h; series mostly up to 57.5 µM
# Outline: as §1
# PA-1 = experiment: as above; conditions: Gynecologic cancer cell panel viability, ATPlite luminescence, 48 h; series mostly up to 57.5 µM
# Outline: as §1
# Tov112D = experiment: as above; conditions: Gynecologic cancer cell panel viability, ATPlite luminescence, 48 h; series mostly up to 57.5 µM
# Outline: as §1
# [1] = qHTS assay to identify inhibitors of the type 1 interferon - major histocompatibility complex class I in skeletal muscle: Counter screen cell viability and HiBit confirmation (AID 1347412); conditions: iHSKM muscle cells + IFN-b, HiBiT or CellTiter-Glo, 24 h; for Potency: HiBiT; for all read-outs here: nearly all actives have a fitted effect of over 60% in size
# Outline: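 CRISPR HLA-B*08:01-HiBit immortalized human myoblasts (C25cl48) stimulated with 4 ng/ml IFN-beta and compounds (12-point 1:3, top 46 uM final) for 24 h at 37 C. Duplicate plates read by HiBit lytic luminescence or CellTiter Glo ATP.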
# HeLa = experiment: Primary qHTS to identify gynecologic anti-cancer compounds using libraries of approved drugs and bioactive compounds (AID 1345084); conditions: Gynecologic cancer cell panel viability, ATPlite luminescence, 48 h; series mostly up to 57.5 µM; note: nearly all actives have a fitted effect of over 55% in size
# Outline: as §1
# Hek293T = experiment: as above; conditions: Gynecologic cancer cell panel viability, ATPlite luminescence, 48 h, control line for the selectivity index; series mostly up to 57.5 µM
# Outline: as §1
# SKOV3 = experiment: as above; conditions: Gynecologic cancer cell panel viability, ATPlite luminescence, 48 h; series mostly up to 57.5 µM
# Outline: as §1
# Tov-21-G = experiment: as above; conditions: Gynecologic cancer cell panel viability, ATPlite luminescence, 48 h; series mostly up to 57.5 µM
# Outline: as §1
# OV90 = experiment: as above; conditions: Gynecologic cancer cell panel viability, ATPlite luminescence, 48 h; series mostly up to 57.5 µM
# Outline: as §1
# % is set by controls: 0 for no effect and ±100 for the full control effect; potency is the fitted concentration of half-maximal effect.
compound,measurement,setting,value
c1cc(Nc2cc(C3CC3)[nH]n2)nc(Nc2ccc3nc[nH]c3c2)n1,Potency,CASKI,1780 nM (active)
same,Potency,Es-2,12600 nM (active)
same,Potency,JEG-3,inactive
same,Potency,PA-1,3980 nM (active)
same,Potency,Tov112D,1120 nM (active)
same,Potency,[1],1400 nM (active)
same,"activity change, negative = inhibition","[1]; Viability, at 45.9 µM (top of the series)",24.1%
CNS(=O)(=O)c1ccccc1Nc1nc(Nc2ccc(N3CCN(C)CC3)cc2OC)ncc1Cl,Potency,CASKI,7080 nM (active)
same,Potency,Es-2,12600 nM (active)
same,Potency,HeLa,2000 nM (active)
same,Potency,Hek293T,12600 nM (active)
same,Potency,SKOV3,3550 nM (active)
same,Potency,Tov112D,10000 nM (active)
CCCNc1ccc2ncc(-c3ccc4[nH]ncc4c3)n2n1,Potency,CASKI,8910 nM (active)
same,Potency,HeLa,4470 nM (active)
same,Potency,Hek293T,2000 nM (active)
same,Potency,PA-1,2820 nM (active)
same,Potency,Tov-21-G,3160 nM (active)
same,Potency,Tov112D,3550 nM (active)
Nc1ccc(-c2cccc3c(=O)cc(N4CCOCC4)oc23)cc1,Potency,CASKI,12600 nM (active)
same,Potency,JEG-3,inactive
same,Potency,OV90,11200 nM (active)
CC(C)[C@@](C)(O)[C@@H]1CN(c2nc(-c3[nH]nc4ncccc34)c(F)cc2Cl)CCN1,Potency,CASKI,inactive
same,Potency,Es-2,inactive
same,Potency,HeLa,inactive
same,Potency,Hek293T,inactive
same,Potency,JEG-3,25100 nM (active)
same,Potency,OV90,inactive
same,Potency,Tov112D,inactive
C[C@@H]1C[C@H]2O[C@@H]2/C=C\C=C\C(=O)Cc2c(Cl)c(O)cc(O)c2C(=O)O1,"activity change, negative = cytotoxicity",CASKI,-0.527% [at 11.6 µM]
same,"activity change, negative = cytotoxicity",Tov112D,-26.2% [at 11.6 µM]
CC[C@]1(O)CC2CN(CCc3c([nH]c4ccccc34)[C@@](C(=O)OC)(c3cc4c(cc3OC)N(C)[C@H]3[C@@](O)(C(=O)OC)[C@H](OC(C)=O)[C@]5(CC)C=CCN6CC[C@]43[C@@H]65)C2)C1 (stereo not given in full),Potency,CASKI,1120 nM (active)
same,Potency,Es-2,794 nM (active)
same,Potency,HeLa,708 nM (active)
same,Potency,OV90,3160 nM (active)
same,Potency,PA-1,282 nM (active)
same,Potency,Tov-21-G,316 nM (active)
same,Potency,Tov112D,282 nM (active)
C#CC[C@H](c1nc2cc(Cl)ccc2c(=O)n1Nc1ccccc1)N(CCCN)C(=O)c1cccc(Cl)c1F,Potency,Es-2,7940 nM (active)
same,Potency,HeLa,3160 nM (active)
same,Potency,Hek293T,14100 nM (active)
same,Potency,OV90,inactive
same,Potency,Tov112D,355 nM (active)
COc1cccc(Nc2ncnn3ccc(CN4CC[C@@H](N)[C@H](O)C4)c23)c1,Potency,CASKI,inactive
same,Potency,Es-2,inactive
same,Potency,HeLa,inactive
same,Potency,JEG-3,inactive
same,Potency,Tov-21-G,5620 nM (active)
same,Potency,[1],6250 nM (active)
N#CC(c1ccnc(OCc2ccc(CN3CCOCC3)cc2)n1)c1nc2ccccc2s1 (stereo not given),Potency,Es-2,inactive
same,Potency,HeLa,inactive
same,Potency,JEG-3,10000 nM (active)
same,Potency,OV90,7940 nM (active)
same,Potency,PA-1,inactive
same,Potency,SKOV3,7940 nM (active)
same,Potency,Tov112D,inactive
COc1ccc(-c2cnc(-c3cccc4c3-c3ccccc3C4=O)o2)cc1,Potency,Es-2,158 nM (active)
same,Potency,HeLa,199 nM (active)
same,Potency,JEG-3,2000 nM (active)
same,Potency,PA-1,355 nM (active)
same,Potency,SKOV3,158 nM (active)
same,Potency,Tov-21-G,141 nM (active)
same,Potency,Tov112D,178 nM (active)
CC(C)(C)Nc1nc2cc(Cl)c(Cl)cc2nc1S(C)(=O)=O,Potency,CASKI,35500 nM (active)
same,Potency,Hek293T,28200 nM (active)
same,Potency,JEG-3,15800 nM (active)
same,Potency,SKOV3,20000 nM (active)
same,Potency,Tov-21-G,28200 nM (active)
CO[C@H]1/C=C/C=C/C=C/C[C@H](OC(=O)[C@@H](C)NC(=O)C2CCCCC2)[C@H](C)[C@@H](O)/C(C)=C/CCc2cc(O)cc(c2)NC(=O)C1,Potency,Es-2,1780 nM (active)
same,Potency,HeLa,3550 nM (active)
same,Potency,Hek293T,708 nM (active)
same,Potency,JEG-3,inactive
same,Potency,PA-1,355 nM (active)
same,Potency,SKOV3,3160 nM (active)
same,Potency,Tov-21-G,2820 nM (active)
COc1ccc(CC2C(=O)NC(C)C(=O)N(C)C3Cc4ccc(cc4)Oc4cc(ccc4OC4OC(CO)C(O)C(O)C4O)CC(C(=O)NC(C)C(=O)NC(C)C(=O)N2C)N(C)C3=O)cc1 (stereo not given),Potency,CASKI,631 nM (active)
same,Potency,Es-2,398 nM (active)
same,Potency,HeLa,2000 nM (active)
same,Potency,Hek293T,158 nM (active)
same,Potency,SKOV3,1410 nM (active)
same,Potency,Tov-21-G,1260 nM (active)
same,Potency,Tov112D,501 nM (active)
CO[C@H]1/C=C/[C@@](C)(O)/C=C/C(=O)O[C@H](C)[C@@H](C)CC/C=C/1C,Potency,CASKI,11200 nM (active)
same,Potency,SKOV3,12600 nM (active)
same,Potency,Tov-21-G,10000 nM (active)
COc1cc2ncnc(Nc3cccc(O)c3)c2cc1OC,Potency,Es-2,inactive
same,Potency,HeLa,inactive
same,Potency,Hek293T,inactive
same,Potency,JEG-3,inactive
same,Potency,Tov-21-G,15800 nM (active)
same,Potency,Tov112D,inactive
COc1cccc(-c2cc(NCc3ccc4c(c3)OCO4)nc(N)n2)c1,Potency,Es-2,1410 nM (active)
same,Potency,HeLa,1000 nM (active)
same,Potency,JEG-3,1410 nM (active)
same,Potency,PA-1,1000 nM (active)
same,Potency,Tov-21-G,1000 nM (active)
same,Potency,Tov112D,447 nM (active)
COc1ccc(-c2ccc3c(N4CCOCC4)nc(N4CC(C)OC(C)C4)nc3n2)cc1CO (stereo not given),Potency,CASKI,1120 nM (active)
same,Potency,Hek293T,1580 nM (active)
same,Potency,JEG-3,inactive
same,Potency,OV90,2820 nM (active)
same,Potency,PA-1,2510 nM (active)
same,Potency,SKOV3,794 nM (active)
same,Potency,Tov-21-G,1260 nM (active)
CNC(=O)c1ccccc1Nc1nc(Nc2ccc(N3CCNCC3)cc2)ncc1Cl,Potency,CASKI,355 nM (active)
same,Potency,Es-2,2240 nM (active)
same,Potency,HeLa,39.8 nM (active)
same,Potency,Hek293T,631 nM (active)
same,Potency,PA-1,316 nM (active)
same,Potency,Tov-21-G,355 nM (active)
CC(Oc1ccc2[nH]nc(/C=C/c3cnn(CCO)c3)c2c1)c1c(Cl)cncc1Cl (stereo not given),Potency,Es-2,20000 nM (active)
same,Potency,HeLa,1580 nM (active)
same,Potency,Hek293T,10000 nM (active)
same,Potency,PA-1,6310 nM (active)
same,Potency,Tov-21-G,3550 nM (active)
COc1cc(OC)c(/C=C/S(=O)(=O)Cc2ccc(OC)c(NCC(=O)O)c2)c(OC)c1,Potency,Es-2,316 nM (active)
same,Potency,HeLa,251 nM (active)
same,Potency,JEG-3,447 nM (active)
same,Potency,PA-1,224 nM (active)
same,Potency,Tov112D,316 nM (active)
